DT40 TDP1 CPT: DT40-hTDP1 cell growth loss with CPT; chicken DT40 Tdp1-/-;hTDP1 cells + 20 nM CPT, ATP luminescence, 48 h; Potency, µM (top dose mostly 46.2 µM), for the others: at the highest dose activity change, negative = growth inhibition, usual class: inhibitors; hit rate 12% among 420,000; AID 686979; further: potency means the concentration at half of the fitted maximal effect; nearly all actives have a fitted effect of over 55% in size
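Cell growth measured by CellTiter-Glo luminescence after a minimum 48 h, 37 C compound exposure with 20 nM CPT in Tdp1-knockout DT40 cells stably expressing hTDP1, seeded 400/well; qHTS titration format.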
HT1080 IDH1KD tx: kills HT-1080 cells with IDH1 knockdown; HT-1080 IDH1 knockdown viability, ATP luminescence, 48 h; Potency, µM (highest dose often 46.1 µM), inactives show at the top dose activity, negative = toxicity, hits mostly cytotoxic; hit rate 2% among 360,000; AID 686971;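 further: potency means the concentration at half of the fitted maximal effect; 0% = DMSO wells and -100% = cell-free medium wells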
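CellTiter-Glo luminescence after 48 h compound exposure at 37 degrees C of IDH1-knockdown HT-1080 cells in 5% FBS RPMI. %Activity scaled between DMSO wells and cell-free media wells, with curves fitted and assigned curve classes.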
HT1080-NT tox: kills 2HG-producing HT-1080-NT fibrosarcoma cells; Potency, µM (highest dose often 46.1 µM), for the others: at the highest dose activity, negative = less viability, hits mostly cytotoxic; HT-1080-NT fibrosarcoma viability, CellTiter-Glo ATP luminescence, 48 h; AID 686970; hit rate 1.6% among 360,000;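 further: NT is the 2HG producing partner of a matched IDH1 knockdown line; potency means the concentration at half of the fitted maximal effect; 0% = DMSO-treated cells and -100% = media-only wells without cells; nearly all actives have a fitted effect of over 55% in size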
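750 cells/well, RPMI + 5% FBS; 2 h settle, compound pin-transfer, 48 h at 37 degrees C. CellTiter-Glo 10 min RT, luminescence. Normalized to DMSO and media-only wells.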
DT40 TDP1 no CPT: qHTS for Inhibitors of human tyrosyl-DNA phosphodiesterase 1 (TDP1): qHTS in cells in absence of CPT; DT40 Tdp1-/- hTDP1 cells, no CPT, ATP luminescence, 48 h; Potency, µM (top dose mostly 46.2 µM), for the others: at the highest dose activity change, negative = growth inhibition, most hits filed as inhibitors; hit rate 15% among 420,000; further: potency means the concentration at half of the fitted maximal effect; nearly all actives have a fitted effect of over 55% in size
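Chicken DT40 Tdp1-/- cells stably complemented with human TDP1 were seeded at 400 cells/well with DMSO in place of 20 nM camptothecin. After compound pinning, cells grew at least 48 hr at 37 °C; viability read by CellTiter-Glo luminescence.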
IL1B secr inh: inflammasome signaling inhibition, IL-1 beta readout; THP-1 LPS/ATP IL-1B secretion, AlphaLISA, 16 h; hits give low values; activity change, % at 57.5 µM; hit rate 4.7% among 360,000; AID 743279; in the data active means activity change below about -50%; inconclusive means mostly about -30% to -49%
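Secreted IL-1B measured by AlphaLISA bead assay after 16 h compound exposure of THP-1 cells; compounds (final up to 57.5 uM) added 1 h before LPS (250 ng/mL) and ATP (1.25 mM) stimulation; lower signal means less secretion.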
An asterisk follows results filed as active; ? = inconclusive; · = no result shown; [ ] = another dose, or the depositor's remark. Shown are actives, neighbours in structure and some others; about 19% of the full set was active somewhere. Unless noted, the call rests on the fitted dose curve; in most records, active means well fitted curve in the direction sought with a large enough effect; inconclusive means small, poorly fitted or top-dose-only effect, or another doubt; inactive means no such curve, though single readings can be large; an effect the other way counts as inactive or inconclusive. Unless noted, on the % scale 0 is the no-effect control and ±100 the full control effect.

SMILES	DT40 TDP1 CPT	HT1080 IDH1KD tx	HT1080-NT tox	DT40 TDP1 no CPT	IL1B secr inh
O=C(CCS(=O)(=O)c1ccc(Cl)cc1)N1CCN(c2ccccc2F)CC1	-28%	6%	12%	-18%	41
COc1ccc(N2CCN(CCCNC(=O)c3ccc4nc(N5CCCCC5)sc4c3)CC2)cc1	16µM*	·	·	?	·
Cc1cccc(-c2onc3ccc(C(=O)/C=C/N(C)C)cc23)c1	?	-6%	0%	18µM*	-8
COC(=O)[C@]1(CC(C)C)N[C@H](c2ccc(-c3cccc(Cl)c3)cc2)[C@@H]2C(=O)N(C)C(=O)[C@@H]21	13µM*	-16%	?	26µM*	?
CCOC(=O)C1CCN(c2ncnc3cc(OC)c(OC)cc23)CC1	?	-1%	1%	21µM*	-19
CCc1nc2c(OCC(=O)c3ccc(Cl)cc3Cl)cccn2c1N(C=O)Cc1ccc(OC)cc1	23µM*	?	-28%	18µM*	1
CC1CCN(C(=O)C2CCCN(c3ncnc4c3nc3n4CCCCC3)C2)CC1 (stereo unspecified)	?	6%	-1%	?	14
Cn1c(O)c(/C=N/NC(=O)c2cc3ccccc3cc2O)c2ccccc21	16µM*	?	16µM*	15µM*	83
CN1CCN(CCCOc2ccc(-c3ccccc3)cc2)CC1	?	16µM*	23µM*	16µM*	-82*
CC(C)C[C@H]1CNC(=S)N1CC1CCCN1C[C@H](CC(C)C)N1C[C@H](Cc2ccc(O)cc2)N(CC2CCCCCC2)C1=S (stereo partly specified)	23µM*	-3%	-2%	18µM*	-5
Cc1cccc(C)c1NC(=O)CN(C)CCc1ccccc1	?	-1%	5%	?	28
COc1ccc(CN(C)CC(=O)Nc2sc3c(c2C#N)CCC3)c(OC)c1	?	2%	2%	?	-20
COCC(=O)OCC(=O)Nc1ccccc1-c1ccccc1	1%	-17%	-6%	-21%	4
Cc1ccc(CNC(=O)c2nnn(CC(=O)Nc3cc(C)ccc3C)c2N)cc1	0%	·	·	1%	·
CCOc1ccc(CNC(=O)c2ccc(NC(=O)c3nsc4ccccc34)cc2)cc1	?	·	·	-16%	·
CC1CCCN(C(=O)c2cn(-c3ccccc3)nc2-c2cccnc2)C1 (stereo unspecified)	-28%	13%	16%	?	-3
Cc1ccc(NCc2ccccc2O)cc1	?	?	-4%	-27%	-17
Cc1ccc(N(C)C(=O)C2CCCN(c3ncnc4c3nc3n4CCCCC3)C2)cc1C (stereo unspecified)	?	·	·	9.2µM*	·
COc1ccc(NC(=O)CSc2nc3ccccc3c(=O)n2CCCN2CCCCC2)c(OC)c1	?	-26%	-3%	?	-28
COc1cc(OC)c2c(-c3ccccc3)cc(=O)oc2c1C(CC(=O)N1CCOCC1)c1ccc2c(c1)OCO2 (stereo unspecified)	?	-3%	-4%	?	-3
O=C(NCc1ccco1)c1ccc(CS(=O)c2ccccc2Cl)o1 (stereo unspecified)	1%	8%	9%	-19%	-13
O=S(=O)(c1ccc(Br)s1)N1CCC(Cc2ccccc2)CC1	14µM*	-1%	3%	?	-3
Cc1ccc(Cl)cc1N1CCN(C(=O)c2ccc(NC(=O)c3nsc4ccccc34)cc2)CC1	?	·	·	18µM*	·
Cc1cc(C)c(S(=O)(=O)N2CCc3ccccc32)c(C)c1	-29%	-8%	-15%	-28%	8
Cn1c(O)c(N=NC(=N)N)c2ccccc21	-1%	0%	-2%	2%	-4
SMILES	DT40 TDP1 CPT	HT1080 IDH1KD tx	HT1080-NT tox	DT40 TDP1 no CPT	IL1B secr inh
COC(=O)CN(C)C(=O)c1ccc(OC)c(OC2CCN(C(C)C)CC2)c1	-27%	8%	9%	0%	9
Cc1cccc(/C=N/NC(=O)c2ccc(NC(=O)c3ccc(F)cc3)cc2)n1	-5%	-24%	-23%	?	-5
C/C(=N\NC(=O)C1COc2ccccc2O1)c1ccc(N2CCOCC2)cc1 (stereo unspecified)	1%	11%	19%	-14%	-18
CC1S/C(=C(\C#N)C(=O)NCc2ccco2)N(Cc2ccco2)C1=O (stereo unspecified)	8.2µM*	0%	-4%	?	26
C[C@@H]1CN([C@H](C)CO)C(=O)CCCn2nncc2CO[C@H]1CN(C)S(=O)(=O)c1ccc(-n2cccn2)cc1	-24%	-2%	-1%	-28%	9
COC(=O)/C=C1\OCc2cc(OC)c(OCc3ccccc3)cc21	?	3%	14%	21µM*	3
CCOC(=O)[C@]12CCCC=C1N(Cc1ccccc1)C(=O)[C@H](CC(=O)NCC13CC4CC(CC(C4)C1)C3)C2	?	?	?	?	-25
N#C/C(=C\c1ccccc1)c1nc(-c2cc3c(ccc4ccccc43)oc2=O)cs1	-11%	·	·	2%	·
COc1cc2c(cc1NC(=O)CC1SC(N3CCCC3)=NC1=O)oc1ccccc12 (stereo unspecified)	?	?	?	21µM*	-28
O=C(O)c1ccccc1OP(=O)(O)O	4%	·	·	-14%	·
CC(=O)Nc1ccc(NCc2ccc(C)s2)cc1	18%	1%	2%	10%	-15
COc1ccc(-c2nc3c(Cl)cc(C(F)(F)F)cn3c2Cc2ccccc2C(F)(F)F)cc1OC	-4%	15%	10%	-18%	18
CCOc1ccc(CCN2C(=S)N([C@@H](Cc3ccc(O)cc3)CN3CCC[C@@H]3CN3C(=S)NC[C@@H]3CC(C)C)C[C@@H]2CC(C)C)cc1	16µM*	-23%	-17%	21µM*	-59*
Cc1cc2c(NCCc3ccccc3)ncnc2s1	1.6µM*	?	-23%	1µM*	-70*
C=C(C)COc1ccc(-c2n[nH]c(C)c2-c2ccc(OC)cc2)c(O)c1	?	18µM*	21µM*	?	-51*
COc1ccc(S(=O)(=O)Nc2cc3c(C(C)=O)c(C)oc3c3ccccc23)cc1	0.65µM*	0.52µM*	1.3µM*	0.65µM*	74
CCCc1cnc(N2CCN(C(=O)c3ccc(OC)cc3)CC2)nc1	?	-1%	-24%	?	31
